This is an account of results in PubChem BioAssay (Tox21).

Assay [1] can be described thus: qHTS assay for identifying genotoxic compounds that show differential cytotoxicity against isogenic chicken DT40 cell lines with known DNA damage response pathways - wild type cell line (AID 743012). Also: nearly all actives have a fitted effect of over 60% in size. Also: potency is read from the fitted curve at half-maximal effect. In outline: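 Luminescent ATP viability signal (CellTiter-Glo, 30 min RT) recorded after wild type DT40 cells were incubated with compounds for 40 h at 37 C/5% CO2.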

A short description of assay [2]: qHTS assay for identifying genotoxic compounds that show differential cytotoxicity against isogenic chicken DT40 cell lines with known DNA damage response pathways - Rev3 mutant cell line (AID 743014). Also: nearly all actives have a fitted effect of over 55% in size. Also: potency is read from the fitted curve at half-maximal effect. For orientation: qHTS replaces the single test concentration by a dilution series.
Assay [3] can be described thus: qHTS assay for identifying genotoxic compounds that show differential cytotoxicity against isogenic chicken DT40 cell lines with known DNA damage response pathways - Rad54/Ku70 mutant cell line (AID 743015). Also: nearly all actives have a fitted effect of over 60% in size. Also: potency is read from the fitted curve at half-maximal effect.
A short description of assay [4]: qHTS assay to identify small molecule antagonists of the androgen receptor (AR) signaling pathway - cell viability counter screen (AID 743033; also: nearly all actives have a fitted effect of over 45% in size).
The nature of assay [5]: qHTS assay to identify small molecule antagonists of the androgen receptor (AR) signaling pathway using the MDA cell line - cell viability counter screen (AID 743041; also: nearly all actives have a fitted effect of over 45% in size). In outline: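 In this qHTS counter assay, fluorescence intensity after CellTiter-Fluor addition indicated viability of MDA-kb2 AR-luc cells given compounds and R1881 for 16 h at 37C.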
Assay [6] can be described thus: qHTS assay to identify small molecule antagonists of the thyroid receptor (TR) signaling pathway - cell viability counter screen (AID 743064). Also: nearly all actives have a fitted effect of over 50% in size. The method, boiled down: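 Same-well viability check: GH3.TRE-Luc cells stimulated with 1 nM T3 alongside test compound for 23.5 h, followed by CellTiter-Fluor fluorescence.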
For assay [7], the system named is thyroid hormone receptor (rat, GH3 cells). As to the kind of experiment: qHTS assay to identify small molecule agonists of the thyroid receptor (TR) signaling pathway (AID 743066; calls by dose curve).
Assay [8] is described as follows: qHTS assay to identify small molecule antagonists of the estrogen receptor alpha (ER-alpha) signaling pathway - cell viability counter screen (AID 743074; calls by dose curve;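 also: HEK293 cells carrying ER-alpha-UAS-bla reporter stimulated with 17beta-estradiol; nearly all actives have a fitted effect of over 45% in size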).
The target in assay [9] is Estrogen receptor (Homo sapiens) (UniProt P03372). As to the kind of experiment: qHTS assay to identify small molecule agonists of the estrogen receptor alpha (ER-alpha) signaling pathway (AID 743075; calls by dose curve;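 also: HEK293 GripTite cells with ER-alpha and UAS-driven beta-lactamase reporter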).
Assay [10] shares this target. As to the kind of experiment: qHTS assay to identify small molecule agonists of the estrogen receptor alpha (ER-alpha) signaling pathway using the BG1 cell line (AID 743079). Also: nearly all actives have a fitted effect of over 20% in size. Also: potency is read from the fitted curve at half-maximal effect.
A short description of assay [11]: qHTS assay to identify small molecule antagonists of the estrogen receptor alpha (ER-alpha) signaling pathway using the BG1 cell line (AID 743080; calls by dose curve;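 also: BG1 cells stimulated with 17beta-estradiol alongside compound; series mostly up to about 70 µM; nearly all actives have a fitted effect of over 25% in size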). The method, boiled down:
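Seeding, 24 h rest, compound transfer from DMSO, 17beta-estradiol addition, 21.5 h incubation, CellTiter-Fluor (30 min, 37 C), then ONE-Glo (30 min, room temperature): this sequence was run on BG1-Luc-4E2 reporter cells.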

Assay [12] in a line: qHTS assay to identify small molecule antagonists of the estrogen receptor alpha (ER-alpha) signaling pathway using the BG1 cell line - cell viability counter screen (AID 743081).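 Also: compound given together with 17beta-estradiol as the ER stimulus; series mostly up to about 70 µM; nearly all actives have a fitted effect of over 45% in size.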
The target in a further assay is Aromatase (Homo sapiens) (UniProt P11511). As to the kind of experiment: qHTS assay to identify aromatase inhibitors (AID 743083). Also: series mostly up to about 70 µM; nearly all actives have a fitted effect of over 55% in size.
Assay [13] is described as follows: qHTS assay to identify aromatase inhibitors - cell viability counter screen (AID 743084).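 Also: cells stimulated with testosterone during compound exposure; nearly all actives have a fitted effect of over 55% in size.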
For assay [14], the target named is Androgen receptor (Homo sapiens) (UniProt P10275). The assay can be described thus: qHTS assay to identify small molecule agonists of the androgen receptor (AR) signaling pathway using the MDA cell line (AID 743040; also: nearly all actives have a fitted effect of over 20% in size). In outline:
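Cell-based luciferase reporter: MDA-kb2, MMTV promoter (AR + GR response elements). 16 h compound exposure at 37C; ONE-Glo, 30 min RT, luminescence.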

Assay [15] concerns the target Estrogen receptor (Homo sapiens) (UniProt P03372). As to the kind of experiment: qHTS assay to identify small molecule antagonists of the estrogen receptor alpha (ER-alpha) signaling pathway (AID 743069; active = well fitted curve in the direction sought with a large enough effect in the signal ratio in the repeat runs, not every such curve was filed as active; the % refers to the signal ratio). In outline:
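A 17beta-estradiol challenge was applied right after compound transfer to ER-alpha-UAS-bla HEK293 cells previously kept in charcoal-stripped serum. Plates stood 18 hr at 37C and 5% CO2; fluorescence was read following 2 hr FRET substrate loading at room temperature.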

Assay [16] can be described thus: qHTS assay to identify small molecule antagonists of the thyroid receptor (TR) signaling pathway (AID 743065). Also: series mostly up to about 70 µM; nearly all actives have a fitted effect of over 55% in size. In outline:
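GH3.TRE-Luc rat pituitary cells carrying two TR response elements driving luciferase were plated for 4 h, given compound plus 1 nM T3 (final), and incubated 23.5 h at 37 C. ONE-Glo luminescence measured reporter inhibition; CellTiter-Fluor fluorescence tracked cytotoxicity.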

Assay [17] concerns the target Androgen receptor (Homo sapiens) (UniProt P10275). As to the kind of experiment: qHTS assay to identify small molecule antagonists of the androgen receptor (AR) signaling pathway using the MDA cell line (AID 743042; also: nearly all actives have a fitted effect of over 55% in size). In outline: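 MDA-kb2 cells (human breast carcinoma, stably carrying an MMTV-luciferase reporter responsive to AR and GR) were plated at 3,000 cells/well and preincubated 5 hr at 37C, then given compound plus R1881 agonist for 16 h. ONE-Glo luminescence was read.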

Records with an inconclusive call do not appear. Some structures have more than one record in an assay (separate samples or runs), and their calls can disagree. Calls of active or inactive are those of the source. Unless noted, calls follow the shape of the dose curve; as a rule, active = well fitted curve in the direction sought with a large enough effect in the repeat runs; inconclusive = weak or mixed curves; inactive = no such curve, though single readings can be large; an effect the other way counts as inactive or inconclusive.

Estrogen receptor (Homo sapiens), sequence (P03372 whole entry, looked up): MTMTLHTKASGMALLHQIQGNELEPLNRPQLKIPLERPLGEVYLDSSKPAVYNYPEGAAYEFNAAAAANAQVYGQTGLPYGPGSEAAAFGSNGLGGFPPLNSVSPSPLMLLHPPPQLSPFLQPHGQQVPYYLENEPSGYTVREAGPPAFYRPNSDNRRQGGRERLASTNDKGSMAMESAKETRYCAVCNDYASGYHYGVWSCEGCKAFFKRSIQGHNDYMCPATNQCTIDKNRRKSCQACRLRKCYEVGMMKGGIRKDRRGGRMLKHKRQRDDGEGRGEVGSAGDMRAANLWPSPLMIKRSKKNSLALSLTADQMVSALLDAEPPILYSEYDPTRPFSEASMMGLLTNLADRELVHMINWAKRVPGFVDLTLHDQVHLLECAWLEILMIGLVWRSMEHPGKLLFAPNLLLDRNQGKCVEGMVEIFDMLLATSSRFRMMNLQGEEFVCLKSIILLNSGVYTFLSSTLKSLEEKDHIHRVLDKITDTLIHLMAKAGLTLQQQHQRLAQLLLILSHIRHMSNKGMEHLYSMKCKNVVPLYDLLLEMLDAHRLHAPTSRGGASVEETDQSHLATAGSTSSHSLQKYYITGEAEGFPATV
Androgen receptor (Homo sapiens), sequence (P10275 whole entry, looked up): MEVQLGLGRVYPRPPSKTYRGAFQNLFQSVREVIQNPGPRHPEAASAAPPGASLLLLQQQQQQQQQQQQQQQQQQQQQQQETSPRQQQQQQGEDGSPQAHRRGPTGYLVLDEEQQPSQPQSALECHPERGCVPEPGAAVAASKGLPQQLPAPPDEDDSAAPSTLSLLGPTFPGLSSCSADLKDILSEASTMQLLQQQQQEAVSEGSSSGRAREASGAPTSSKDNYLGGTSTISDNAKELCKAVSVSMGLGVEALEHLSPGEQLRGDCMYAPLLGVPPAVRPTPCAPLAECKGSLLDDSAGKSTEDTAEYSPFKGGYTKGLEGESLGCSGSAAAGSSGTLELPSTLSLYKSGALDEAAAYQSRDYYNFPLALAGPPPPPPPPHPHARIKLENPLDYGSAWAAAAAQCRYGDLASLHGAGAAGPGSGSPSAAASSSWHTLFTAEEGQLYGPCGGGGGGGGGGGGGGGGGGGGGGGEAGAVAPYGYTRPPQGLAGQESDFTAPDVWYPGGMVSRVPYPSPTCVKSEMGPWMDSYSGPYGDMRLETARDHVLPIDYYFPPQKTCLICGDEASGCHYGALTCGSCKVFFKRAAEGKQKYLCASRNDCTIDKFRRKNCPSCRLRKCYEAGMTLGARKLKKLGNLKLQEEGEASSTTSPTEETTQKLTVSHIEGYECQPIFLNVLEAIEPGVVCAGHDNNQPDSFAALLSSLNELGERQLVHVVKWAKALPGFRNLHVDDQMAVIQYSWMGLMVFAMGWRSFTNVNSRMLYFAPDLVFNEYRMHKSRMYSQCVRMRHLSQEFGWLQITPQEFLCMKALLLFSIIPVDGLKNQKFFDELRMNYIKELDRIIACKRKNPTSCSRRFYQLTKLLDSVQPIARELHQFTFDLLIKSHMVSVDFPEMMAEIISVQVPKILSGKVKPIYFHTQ
Aromatase (Homo sapiens), sequence (P11511 whole entry, looked up): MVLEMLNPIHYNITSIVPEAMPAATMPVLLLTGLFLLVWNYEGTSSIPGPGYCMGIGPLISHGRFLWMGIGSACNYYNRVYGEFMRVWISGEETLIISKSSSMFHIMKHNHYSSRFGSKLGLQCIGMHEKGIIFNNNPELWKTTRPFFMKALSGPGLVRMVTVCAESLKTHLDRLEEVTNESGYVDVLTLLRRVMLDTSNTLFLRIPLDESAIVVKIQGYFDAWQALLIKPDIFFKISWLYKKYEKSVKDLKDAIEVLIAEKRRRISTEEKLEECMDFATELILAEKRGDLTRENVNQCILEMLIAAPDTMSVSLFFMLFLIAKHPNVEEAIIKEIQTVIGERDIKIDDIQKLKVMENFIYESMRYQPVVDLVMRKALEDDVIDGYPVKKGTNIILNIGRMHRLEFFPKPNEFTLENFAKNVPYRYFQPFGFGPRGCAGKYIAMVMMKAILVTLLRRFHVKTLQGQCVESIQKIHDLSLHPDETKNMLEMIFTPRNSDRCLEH

Regarding `CC1OCCC1=O` (stereo unspecified), the Potency result in [1], in assay [2], in assay [3], in [5], in assay [6] and in assay [9] was “inactive” each time. For the same compound, the Potency entry in assay [10], in [12] and in assay [13] was “inactive” each time. Also, the compound was classed as inactive (in [4]; in assay [7]; in assay [8]; in assay [11]; with Aromatase (Homo sapiens)).
On to `COc1ccc2c(c1)c1c3n2CCN(C)C3=NCC1`, for which, in assay [3], the Potency was 23.7 µM (active). In addition, the result (in assay [4]; in assay [7]; in [15]; in [8]; in assay [11]; with Aromatase (Homo sapiens)) was inactive. Further, the Potency entry in [14], in assay [5], in assay [6], in assay [9], in assay [10] and in [12] was “inactive” each time. The Potency result in assay [13] was “inactive”.
On to `CC1=C(C(=O)O)N2C(=O)[C@@H](NC(=O)[C@H](N)C3=CCC=CC3)[C@H]2SC1`, for which the Potency entry in assay [1], in [2], in assay [3], in [5], in assay [6] and in assay [16] was “inactive” throughout. The Potency entry in assay [9], in assay [10] and in assay [13] was “inactive” throughout. The result (in assay [4]; in [7]; in assay [15]; in [11]; with Aromatase (Homo sapiens)) was inactive.
In the case of `CC(C)c1ccc(C=O)cc1`, the Potency result in assay [2], in assay [3], in assay [5], in assay [16], in assay [9] and in assay [10] was “inactive” each time. In addition, the Potency result in assay [12] and in assay [13] was “inactive” in each case. The call (in [4]; in assay [7]; in assay [15]; in [8]; in assay [11]; in the assay with Aromatase (Homo sapiens)) was inactive.
On to `CCC/C=C(\C=O)CC`, for which the Potency entry in [1], in assay [2], in [3], in assay [5], in [6] and in assay [16] was “inactive” throughout. The Potency result in assay [9], in [10], in assay [12] and in assay [13] was “inactive” each time. Also, the outcome (in assay [7]; in assay [15]; in [8]; in assay [11]; with Aromatase (Homo sapiens)) was inactive.
Turning to `c1ccc2cnccc2c1`, the Potency was 30.6 µM (active) in [2] and 54.5 µM (active) in assay [3]. Moreover, the result (in assay [4]; in assay [7]; in [8]; in assay [11]; in the assay with Aromatase (Homo sapiens)) was inactive. Further, the Potency entry in assay [5], in [9], in assay [10], in [12] and in [13] was “inactive” each time.
Consider `NCC1(Cc2noc(=O)[nH]2)CCCCC1`, for which the Potency result in assay [2], in assay [3], in assay [5], in assay [9], in assay [10] and in assay [12] was “inactive” in each case. Also, in assay [13], the Potency result is “inactive”. Further, the compound was called inactive (in assay [4]; in assay [15]; in [8]; in assay [11]; with Aromatase (Homo sapiens)).
Regarding `C[C@]12CCC(=O)C=C1CC[C@H]1[C@@H]3CC[C@](O)(C(=O)CO)[C@@]3(C)C[C@H](O)[C@@]12F`, the Potency in assay [1] is 23.7 µM (active); in assay [2] it was 11.9 µM (active); in assay [3], 21.1 µM (active); in assay [10], 4.73 µM (active) and inactive. Moreover, the compound was classed as inactive (in assay [4]; in assay [7]; in assay [8]; with Aromatase (Homo sapiens)). The Potency entry in assay [5], in assay [6], in assay [9], in [12] and in assay [13] was “inactive” each time.
Consider `C/C=C(\C)C(=O)OCCc1ccccc1`, for which the Potency entry in [1], in [2], in [3], in assay [5], in [6] and in [16] was “inactive” each time. In addition, the Potency entry in assay [12] and in [13] was “inactive” each time. Moreover, the compound was called inactive (in assay [4]; in assay [7]; in assay [8]; with Aromatase (Homo sapiens)).
For the compound `O=C(O)CONC(=O)c1ccccc1`, the Potency entry in assay [2], in assay [3], in assay [5], in assay [6], in [16] and in assay [12] was “inactive” throughout. Further, the call in [4], in [7] and in [8] was inactive.
`CCC(=O)c1c(O)cc(O)cc1O`: the Potency entry in [1], in assay [2], in assay [3], in assay [14], in assay [5] and in assay [6] was “inactive” in each case. In addition, the Potency entry in assay [16], in assay [9], in assay [10], in assay [12] and in assay [13] was “inactive” each time. Further, the outcome (in [17]; in assay [7]; in assay [15]; in [8]; in [11]; with Aromatase (Homo sapiens)) was inactive.
For the compound `CN1CCOC(c2ccccc2)c2ccccc2C1` (stereo unspecified), the Potency entry in assay [2], in assay [5], in [6], in assay [16], in [12] and in [13] was “inactive” each time. Further, the outcome (in assay [7]; in assay [8]; in the assay with Aromatase (Homo sapiens)) was inactive.
Consider `Cc1c(N)cccc1Cl`, for which the Potency result in [1], in assay [2], in [3], in assay [5], in assay [6] and in assay [16] was “inactive” throughout. The Potency entry in [9], in assay [12] and in [13] was “inactive” each time. Moreover, the compound was called inactive (in assay [4]; in [7]; in assay [15]; in assay [11]; with Aromatase (Homo sapiens)).
With `CC1(C)[C@H]2CC[C@](C)(C2)[C@H]1O`, the Potency entry in [1], in [2], in assay [3], in assay [5], in assay [6] and in assay [16] was “inactive” throughout. In addition, the Potency result in assay [9], in assay [10], in assay [12] and in [13] was “inactive” each time. Further, the call (in assay [7]; in assay [15]; in assay [8]; in assay [11]; in the assay with Aromatase (Homo sapiens)) was inactive.
Consider `O=Cc1ccccc1Cl`, for which the Potency result in assay [1], in assay [2], in assay [3], in assay [5], in assay [6] and in assay [12] was “inactive” in each case. The outcome (in assay [7]; in assay [8]; with Aromatase (Homo sapiens)) was inactive.
Regarding `O=C1CCCCO1`, the Potency result in assay [1], in [2], in [3], in assay [5], in assay [6] and in assay [16] was “inactive” throughout. The Potency result in [9], in assay [10], in [12] and in assay [13] was “inactive” in each case. Also, the compound was classed as inactive (in [4]; in assay [7]; in [8]; in assay [11]; with Aromatase (Homo sapiens)).
For `CC1(C)O[C@H]2CC(=O)OC[C@]23[C@H]2CC[C@@]4(C)[C@H](c5ccoc5)OC(=O)[C@H]5O[C@]54[C@]2(C)C(=O)C[C@@H]13`, the Potency entry in assay [1], in assay [2], in [3], in assay [5], in assay [6] and in assay [16] was “inactive” in each case. Further, the Potency result in assay [9] and in assay [13] was “inactive” each time. Also, the call (in assay [4]; in assay [7]; in [15]; in assay [8]; in the assay with Aromatase (Homo sapiens)) was inactive. Moreover, the Potency in assay [10] is 13.3 µM (active).
For the compound `CC(O)CC(C)O` (stereo unspecified), the Potency entry in assay [1], in assay [2], in assay [3], in assay [5], in assay [6] and in assay [16] was “inactive” throughout. The Potency result in [12] and in assay [13] was “inactive” in each case. Also, the compound was classed as inactive (in assay [4]; in assay [7]; in [8]; in the assay with Aromatase (Homo sapiens)).
Consider `OCC(O)CN1CCN(c2ccccc2)CC1` (stereo unspecified), for which the Potency result in [2], in assay [3], in [5], in assay [16], in [12] and in [13] was “inactive” throughout. The compound was called inactive (in assay [4]; in [7]; in assay [8]; with Aromatase (Homo sapiens)).
Consider `C=CCCCC`, for which the Potency entry in [1], in [2], in assay [3], in assay [5], in assay [6] and in assay [9] was “inactive” throughout. Moreover, the Potency entry in assay [12] and in assay [13] was “inactive” throughout. Besides, the result (in [7]; in assay [15]; in assay [8]; in assay [11]; in the assay with Aromatase (Homo sapiens)) was inactive.
Turning to `O=C(O)CNC(=O)CNC(=O)CNC(=O)CSC(=O)c1ccccc1`, the Potency result in assay [2], in assay [3], in assay [5], in assay [6], in [9] and in assay [10] was “inactive” throughout. The Potency result in assay [12] and in [13] was “inactive” in each case. For the same compound, the outcome (in [4]; in [7]; in [15]; in [8]; in [11]; in the assay with Aromatase (Homo sapiens)) was inactive.
